What all share (type): functional
Assay [1] deals with Solute carrier family 2, facilitated glucose transporter member 1 (Homo sapiens) (UniProt P11166). The experiment in a line: ST_JUDE_LEISH: Cytotoxicity at 2uM final concentration against transgenic Leishmania Mexicana promastigotes LmGLUT1 that are glucose transport deficient and complemented with the human glucose transporter GLUT1. Activity is measured by DNA content using SYBR green in vitro.

Assay [2] addresses Hexose transporter 1 (Plasmodium falciparum) (UniProt O97467). The experiment in a line: ST_JUDE_LEISH: Cytotoxicity at 2uM final concentration against transgenic Leishmania Mexicana promastigotes LmPfHT that are glucose transport deficient and complemented with the Plasmodium falciparum hexose transporter. Activity is measured by DNA content using SYBR green in vitro.
Assay [3] concerns the target Glucose transporter (Leishmania mexicana) (UniProt O61059). Briefly: ST_JUDE_LEISH: Cytotoxicity at 2uM final concentration against transgenic Leishmania Mexicana promastigotes LmGT2 that are glucose transport deficient and complemented with the L. Mexicana glucose transporter 2. Activity is measured by DNA content using SYBR green in vitro.

Solute carrier family 2, facilitated glucose transporter member 1 (Homo sapiens), sequence (P11166 whole entry): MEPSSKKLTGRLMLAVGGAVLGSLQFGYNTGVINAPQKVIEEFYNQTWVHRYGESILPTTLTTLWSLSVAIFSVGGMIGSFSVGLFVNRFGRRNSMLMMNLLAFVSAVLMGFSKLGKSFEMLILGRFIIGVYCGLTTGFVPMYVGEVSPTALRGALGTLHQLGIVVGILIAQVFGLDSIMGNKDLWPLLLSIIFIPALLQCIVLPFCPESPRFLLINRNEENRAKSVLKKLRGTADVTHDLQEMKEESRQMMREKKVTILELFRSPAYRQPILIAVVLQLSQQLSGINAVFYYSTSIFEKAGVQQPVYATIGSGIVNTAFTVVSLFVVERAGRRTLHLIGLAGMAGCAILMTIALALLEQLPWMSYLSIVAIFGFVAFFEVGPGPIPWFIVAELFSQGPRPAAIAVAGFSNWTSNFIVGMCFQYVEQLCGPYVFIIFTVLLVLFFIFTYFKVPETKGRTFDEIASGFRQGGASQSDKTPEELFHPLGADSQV

`O=C(/C=C/c1ccc(Cl)c(Cl)c1)NCCCCCN1CCC(NC(=S)Nc2ccc(Cl)cc2Cl)CC1`: the inhibition is 8.85% in assay [1], 9.09% in assay [2] and 7.71% in assay [3].
The matching figures for `c1ccc2c(NCCCCCCCNc3ccnc4ccccc34)ccnc2c1`: 13.5%, 13.3% and 12.9%.
The matching figures for `O=C(Nc1cccc(-c2csc(NC(=O)c3ccc4ccccc4c3)n2)c1)c1ccc2ccccc2c1`: 1.53%, 1.22% and 0.66%.
The corresponding values for `COc1ccc(Cn2c(Nc3cccc(C(F)(F)F)c3)nc3cc(C(=O)NC4CC4)cnc32)cc1Cl` are -1.9%, -0.56% and -3.22%.
Regarding `COc1ccc2nccc([C@@H](O)CN3CCC(c4cc(-c5ccc(Cl)cc5)[nH]n4)CC3)c2n1`, the inhibition was 64.9% in assay [1], 78.2% in assay [2] and 81.2% in assay [3].
The matching figures for `COC(=O)[C@@H](NC(=O)[C@@H](Nc1ccc(C#N)c2ccccc12)C(C)(C)C)c1ccc(O)cc1`: 2.65%, 1.12% and 0.19%.
The matching figures for `Clc1ccccc1CCNCC1CCN(CC2CCCCC2)CC1`: 4.24%, 5.3% and 1.76%.
The matching figures for `[O-][s+]1c(Cl)c(-c2ccc(Cl)cc2)c2ccc(Cl)cc21` (stereo not drawn): 6.36%, 8.82% and 3.59%.
Turning to `Oc1ccccc1CNCC12CC3CC(CC(C3)C1)C2`, the inhibition was 3.18% in assay [1], 2.08% in assay [2] and 2.13% in assay [3].
The matching figures for `CCCC(C)Nc1nc(C)cc(N[C@@H](Cc2ccccc2)C(=O)Nc2ccc(OC)cc2)n1` (stereo partly drawn): 4.27%, 5.6% and 0.54%.
With `Cc1cc(O)c(-c2ccc(OCc3ccc(Cl)cc3)cc2)c(C)n1`, the inhibition is 0.84% in assay [1], 0.22% in assay [2] and -0.29% in assay [3].
On to `CC(C)(C(=O)Nc1ccc(N2CCC3(CCCN(CC4CC4)C3)CC2)c(Cl)c1)c1cccc(C(F)(F)F)c1`, for which the figures for the inhibition in assay [1], in assay [2] and in assay [3] were 0.2%, -0.12% and 1.72%, respectively.
The matching figures for `COCCN1CCC(N(Cc2ccc(-c3ccc(OC(F)(F)F)cc3)cc2)C(=O)Cn2c(CCc3cccc(F)c3F)cc(=O)c3ccccc32)CC1`: 4.31%, 4.88% and 4.4%.
The corresponding values for `CC(C)(C)c1ccc(CN2CCC(NC(=O)c3ccc(-c4ccccc4F)s3)CC2)cc1` are 0.69%, -2.65% and -2.5%.
As for `CN(Cc1ccc(-c2ccc(C(F)(F)F)cc2)cc1)C(=O)Cn1c(CCc2cccc(F)c2F)cc(=O)c2ccc(OCCCN3CCCCC3)cc21`, the results for the inhibition in assay [1], in assay [2] and in assay [3] were 1.01%, 0.66% and -0.5%, respectively.
The matching figures for `CC(=O)Oc1c(Cl)c(C)nc(C)c1-c1ccc(Oc2ccc(OC(F)(F)F)cc2)cc1`: 3.62%, 3.09% and 2.42%.
Regarding `c1cc(C2=NC3CCCCC3N2)ccc1OCCCCCOc1ccc(C2=NC3CCCCC3N2)cc1` (stereo not drawn), the inhibition in assay [1] was determined as 2.83%; in assay [2] it was 5.62%; in assay [3], 1.28%.
The corresponding values for `CC1CN(c2cnn(C/C=C/c3ccc(NC(=O)c4ccc([N+](=O)[O-])cc4)cc3)c(=O)c2Cl)CC(C)N1` (stereo not drawn) are -0.1%, 1.74% and 0.18%.
The matching figures for `O=C(NCCc1cccc(F)c1)c1cc(Br)cc(N2CCN(c3ccncc3)CC2)c1`: 6.76%, 5.57% and 3.44%.
For the compound `CC(C)Nc1nc(NC2CCCCC2)nc(N2CCCCCCC2)n1`, the inhibition is 19.3% in assay [1], 17.4% in assay [2] and 11.6% in assay [3].
The corresponding values for `COc1ccc(CC(=O)NC(CCN2CCC3(CCc4ccccc43)CC2)c2ccc(Cl)c(Cl)c2)cc1` (stereo not drawn) are 0.25%, -0.66% and -0.93%.
The matching figures for `CCc1ccc(NC(=O)c2cccc(CN3CCCN(Cc4cccc(O)c4)CC3)c2)cc1`: 3.9%, 3.08% and 2.2%.
The corresponding values for `Cc1cccc2nc(-c3cccc(-c4cccc(NC(=O)Nc5cccc(C#N)c5)c4)c3)[nH]c12` are 11.2%, 10.1% and 10.3%.
Consider `COc1ccc2nccc(N3CCN(CCNCc4ccc5c(n4)NC(=O)CO5)CC3)c2c1`, for which the inhibition worked out at 8.8% in assay [1], 8.24% in assay [2] and 8.99% in assay [3].
The matching figures for `N#Cc1cc(C(=O)c2cc(Cl)ccc2O)cn(-c2cc(Cl)cc(Cl)c2)c1=O`: 2.16%, 3.14% and 2%.
The corresponding values for `N#Cc1ccc(N2CCN(Cc3cccc(-c4ccc(-c5nc6ccccc6[nH]5)cc4)c3)CC2)nc1` are 6.09%, 3.68% and -0.67%.
The corresponding values for `Cc1cccc(NC(=O)c2ccc(C(=O)NC3CCN(CC4CCCCC4)CC3)cc2)c1` are 4.08%, 7.67% and 4.8%.
With `CCc1cccc(NC(=O)/C=C/c2ccc3c(c2)CN(C)CC3)c1`, the inhibition in assay [1] amounted to 4.53%; in assay [2] it was 2.31%; in assay [3], 10.2%.
The corresponding values for `CCc1cn(C)c2c(N3CCCC3=O)cc(C(=O)N[C@@H](Cc3ccccc3)[C@H](O)CNC(C)(C)CCCC(C)C)cc12` are 3.03%, 4.09% and 3.95%.
As for `O=C(N[C@@H](CC1CCCCC1)C(=O)NCCc1ccc(Cl)c(Cl)c1)c1ccc(O)c(-c2ccc(Cl)c(Cl)c2)c1`, the inhibition in assay [1] is 0.23%; in assay [2] it was 0.3%; in assay [3] it was 1.25%.
The matching figures for `CCc1cc2c(N)nc(N)nc2nc1-c1ccccc1`: 4.22%, 3.93% and 0.81%.

The term inhibition denotes the drop in the measured response relative to a control, in per cent.

The values above are taken from ChEMBL document CHEMBL3433997, “St. Jude Leishmania screening dataset” (2016).
